Among all 52,000 compounds or so, about 4,300 (8.3%) were called active. This is one part of a sample in which actives are shown more often than they occur. Unmarked numbers belong to inactive results. Rule as the data show it: active = survival mostly below about 52% (no sharp cut-off); inactive = mostly above about 56%.

This assay concerns DeltatarO mutant. The assay is described as follows: growth inhibition of S. aureus wild type versus tarO mutant, primary screen, teichoic acid synthesis inhibitors, RN4220, OD600 (AID 463173). Conditions: OD600, 18 h, hits give low values, screened at 18.75 µg/mL (by protocol).
With `Cc1cc(C)c2c(=O)cc(C(=O)Nc3c(C)n(C)n(-c4ccccc4)c3=O)oc2c1`, the survival is 65%.
Turning to `Cc1nc2sc(C(=O)N(C)c3ccccc3)c(NC(=O)c3ccccc3Cl)c2c(C)c1C`, the survival is 57%.
Take `COc1cc(C2CC(=O)N(c3ccc(C)c(Cl)c3)C3=C2C(=O)OC3)cc(OC)c1OC` (stereo not given): the survival was 72%.
In the case of `CCN(CC)C(=O)C1CCCN(c2ncnc3onc(C)c23)C1` (stereo not given) it was 99%.
In the case of `CCOc1ccc(C(=O)Cn2c(=O)n3nc(CCn4nc(C)cc4C)nc3c3cc(OC)c(OC)cc32)cc1` it was 98%.
In the case of `CCOc1ccc(C2CC(=O)Nc3c2c(=O)nc(SCc2ccccc2C)n3C)cc1OC` (stereo not given) it was 42% (active); in that of `O=S(=O)(NCCc1nnc2ccc(SCc3ccc(Cl)cc3Cl)nn12)c1ccccc1`, 37% (active).
With `Cc1cc(Nc2cccc(F)c2)n2nc(-c3ccco3)nc2n1`, the survival is 89%.
In the case of `COC(=O)c1c(SC)nc2ccccc2c1OCc1ccccc1C` it was 105%; in that of `CCOC(=O)c1cnc2ccc(OCC)cc2c1N1CCN(c2ccccc2F)CC1`, 0% (active).
In the case of `Cc1ccc2nc(N3CCN(c4cccc(Cl)c4)CC3)c3nnnn3c2c1` it was 88%.
In the case of `COc1cccc(CNC(=O)CSC2=Nc3ccccc3C3=NC(C(C)C)C(=O)N23)c1` (stereo not given) it was 69%; in that of `COc1ccc(C2=C(C(C)=O)Sc3nnc(-c4ccccc4)n3N2C(C)=O)cc1`, 87%.
In the case of `COC(=O)c1cc(-c2ccc(OC)c(OC)c2)nc2ccccc12`, the survival was 72%.
In the case of `O=C(NCc1ccc(Cl)cc1)c1ccc2oc(=O)n(Cc3ccccc3)c2c1`, the survival is 109%.
In the case of `CN(C)c1ccc(CNC(=O)CCCN2C(=O)CCn3nc(-c4cccn4C)cc32)cc1` it was 73%; in that of `COc1ccc(OC)c(CNS(=O)(=O)c2ccc(-c3cc(C(F)(F)F)on3)s2)c1`, -4% (active).
For the compound `Cc1ccc(CNC(=O)C2CCN(c3nc4ccccc4n(C)c3=O)CC2)cc1`, the survival was 87%.
In the case of `Cc1cc(C(=O)O)on1` it was 83%.
The value for `Cc1ccccc1NC(=O)CSc1nc2nccnc2c(=O)n1CCc1c[nH]c2ccccc12` was 40% (active).
The value for `O=C(NCCCc1nc2ccccc2n1Cc1cccc(Cl)c1)c1ccco1` was 46% (active); that for `CC(C)Oc1ccc(C2CC(=O)N(C)C2=O)cc1` (stereo not given) was 82%.
Turning to `Cc1ccc(C2=Nc3ccccc3N(CC(=O)NCc3ccc(Cl)cc3)C(=O)C2)cc1C`, the survival is 55%.
The value for `COc1ccc(N2CC(NC(=O)c3ccc(S(=O)(=O)N4CCCC4)cc3)CC2=O)cc1` (stereo not given) was 112%; that for `COc1cc(Cl)c(NS(=O)(=O)c2ccc3[nH]c(=O)ccc3c2)c(OC)c1` was 102%.
The value for `COc1ccc(CCNC(=O)Cn2c(=O)n(-c3ccccc3)c(=O)c3c(C)c(C)sc32)cc1OC` was 84% (active).
Turning to `Cc1ccc(Cn2c(CCCNC(=O)c3ccco3)nc3ccccc32)cc1`, the survival was 77%.
The value for `Cc1ccc(CNC(=O)c2ccc(-c3nc(CN4CCc5ccccc54)c(C)o3)cc2)cc1` was 84%.
In the case of `CCC1Oc2ccccc2N(CC(=O)NCc2ccccc2)C1=O` (stereo not given) it was -1% (active).
The value for `CCCCN(CC)CCNC(=O)c1c(C)oc2ncnc(N3CCOCC3)c12` was 87%.
With `O=C1/C(=C\c2cccnc2)SC(=S)N1C1CCS(=O)(=O)C1` (stereo not given), the survival is 93%.
In the case of `Cc1ccc(S(=O)(=O)c2nnn3c2nc(NC2CCCCC2)c2sccc23)cc1` it was 109%.
The value for `O=C(c1cc(S(=O)(=O)N2CCCC2)c[nH]1)N1CCN(c2cccc(Cl)c2)CC1` was 98%; that for `Cc1ccc(-n2ncc3c(N4CCN(Cc5ccccc5)CC4)ncnc32)cc1Cl` was 87%; that for `CCN(CC)C(=O)Cn1cc(SCC(=O)Nc2cccc(C)c2)c2ccccc21` was 69%.
For `Cc1csc(N(C)C(=O)CSc2nnc(COc3cccc4ccccc34)o2)n1`, the survival was 56%.
The value for `Cc1ccc2[nH]c(=O)c(CN(Cc3nnnn3CCc3ccccc3)C3CCCC3)cc2c1` was 91%; that for `COc1ccc2oc(-c3ccc(C)c(NC(=O)CSc4ccc(Cl)cc4)c3)nc2c1` was 51% (active); that for `Cc1cc(C)cc(NC(=O)Cc2csc(C)n2)c1` was 39% (active).
In the case of `COc1cccc(NC(=O)c2oc3ccccc3c2NC(=O)c2ccc(C(F)(F)F)cc2)c1` it was 60%; in that of `COc1ccc(N(C(=O)c2ccccc2)S(=O)(=O)c2ccc3c(c2)n(C)c(=O)n3C)cc1`, 89%.
In the case of `CCCNC(=O)c1ccc2c(c1)nc1n2CCCCC1` it was 94%; in that of `CCCCOc1cccc(C(=O)N(Cc2ccc(N(C)C)cc2)C2CCS(=O)(=O)C2)c1` (stereo not given), 56%.
For the compound `COc1ccc(NC(=O)c2cc(S(=O)(=O)N3CCCCCC3)cn2C)c(OC)c1`, the survival was 80%.
The value for `COc1ccc(-c2noc(-c3ccc(NC4CCCCC4)c([N+](=O)[O-])c3)n2)cc1OC` was 68%.
Consider `COc1ccc(S(=O)(=O)Nc2cccc(-c3ccc(N4CCCC4)nn3)c2)cc1F`, for which the survival was 85%.
The value for `O=C1CC(c2nc(-c3ccc(Cl)cc3)no2)CN1c1ccc2c(c1)OCCO2` (stereo not given) was 115%; that for `CCc1cccc(C)c1NC(=O)CSc1nc(C)cc(C)c1C(=O)Nc1ccccc1` was 44%; that for `CCOC(=O)c1ccc(NC(=O)CSc2nnc3c4ccccc4n(CC)c3n2)cc1` was 72%.
In the case of `COc1cc(NC(=O)C(Cc2ccccc2)NS(=O)(=O)c2cccs2)cc(OC)c1` (stereo not given) it was 102%.
The value for `Clc1ccccc1CNc1nc2ccccc2c2nc(-c3ccccc3)nn12` was 108%.
As for `Cc1ccc(C(=O)Nc2cc(-c3nc4cc(Cl)ccc4o3)ccc2C)c(C)c1`, the survival was 85%.
Regarding `Cc1cc(N2CCC(C)CC2)nc2ccc(NC(=O)Cc3ccccc3Br)cc12`, the survival is 46% (active).
`CC(=O)c1cccc(NC(=O)Cn2c(=O)c(CNc3ccc(C)cc3)cc3cc4c(cc32)OCCO4)c1`: the survival is 91%.
With `Fc1ccc(-c2noc3ncnc(NCc4ccc(Cl)cc4)c23)cc1`, the survival is 84%.
In the case of `O=C(Nc1ccccc1Cl)[C@H](CSCc1ccccc1)N1Cc2ccccc2C1=O` it was 58%.
The value for `Cc1ccc(NC(=O)CSc2nc3ccc(Br)cc3[nH]2)c(C)c1` was 42% (active); that for `c1ccc(CCn2nnnc2CN2CCCc3ccccc32)cc1` was 93%.
On to `CCOc1ccccc1NC(=O)C1CCN(S(=O)(=O)c2ccc3[nH]c(=O)ccc3c2)CC1`, for which the survival was 63%.
With `Cc1c(Cl)cccc1NC(=O)c1cc(-c2ccc3c(c2)OCO3)on1`, the survival is 69%.
Turning to `N#Cc1c(N)nc(SCc2ccccc2)c(C#N)c1-c1cccs1`, the survival is 49%.
As to `CN(C(=O)C(=O)Nc1ccc2nc3n(c(=O)c2c1)CCCCC3)c1cccc(C(F)(F)F)c1`, the survival was 76%.
As to `COc1ccc(Nc2c(-c3ccc(Cl)cc3)nc3cnccn23)cc1OC`, the survival was 58%.
In the case of `COc1ccc(OCC(=O)N2CCc3ccccc3C2)cc1` it was 80%.
For the compound `CCCCN(CC)CCNC(=O)CN1C(=O)COc2ccc(S(=O)(=O)N3CCOCC3)cc21`, the survival is 86%.
Turning to `CCOC(=O)C1=C(CN2CCC(C(=O)OCC)CC2)NC(=O)NC1c1ccc(Cl)cc1` (stereo not given), the survival is 111%.
In the case of `C=C(C)Cn1c(SCC(=O)c2ccc(OC)cc2)nc2sc3c(c2c1=O)CCCC3` it was 75%; in that of `COc1ccccc1CNC(=O)CCCn1c(=O)c2ccccc2n(Cc2ccc(C)cc2)c1=O`, 132%; in that of `Cc1ccc(C)c(Oc2nc3c(c(=O)n(C)c(=O)n3C)n2Cc2ccccc2)c1`, 32% (active).
As to `CCc1ccc2ncc3c(-c4ccc(C)cc4)nn(CC(=O)NCc4ccccc4)c3c2c1`, the survival was 57%.
In the case of `CC1=C(c2ccc(C)c(C)c2)S(=O)(=O)N(Cc2ccc(C(=O)NCc3ccc(C)cc3)cc2)C1=O` it was 92%; in that of `CCCN1C(C(=O)c2ccccc2)=C(OC(=O)c2ccc(F)cc2)c2ccccc2S1(=O)=O`, 31% (active).
The value for `COc1ccc(N2CCN(C(=O)CCn3c(=O)c4cccn4c4cccnc43)CC2)cc1` was 80%.
The value for `CCN(CC)CCCNC(=O)CSc1c2c(nc3cc(Cl)ccc13)CCCC2` was 109%; that for `COc1ccc(OCC(=O)Nc2ccc(-c3nc4cc(C)cc(C)c4o3)cc2)cc1` was 75%; that for `CCN1CCN(CCC(=O)Nc2ccc3c(c2)CCC3)CC1` was 95%.
Take `COc1cc2ncc3c(-c4ccccc4)nn(-c4ccc(C)cc4)c3c2cc1OC`: the survival is 47% (active).
In the case of `CCOC(=O)C1CCCN(c2ncnc3c2nnn3C)C1` (stereo not given) it was 117%.
The value for `CCOC(=O)CSc1nc2c(sc3ccccc32)c(=O)n1CCc1ccccc1` was 60%; that for `COc1ccc(-c2noc(-c3ccc(C)cc3Cl)n2)cc1OC` was 136%.
`Cn1cccc1C(C(=O)NC1CCCCC1)N(C(=O)Cn1nnc2ccccc21)c1cnc2ccccc2c1` (stereo not given): the survival was 112%.
For the compound `O=C(Nc1cccc(-c2nc3ncccc3o2)c1)c1ccc(-c2cccc(Cl)c2Cl)o1`, the survival is 79%.
The value for `COC(=O)c1scc(-c2ccc(C)cc2)c1S(=O)(=O)Nc1cc(C)ccc1OC` was 75%; that for `COc1cc(C(Nc2ccc(S(=O)(=O)NCC3CCCO3)cc2)C(=O)NC(C)(C)C)cc(OC)c1OC` (stereo not given) was 109%; that for `Cc1nnc(N(C)C(=O)Cc2ccc3c(c2)OCO3)s1` was 73%.
The value for `CCOc1ccc(NC(=O)C2CC(=O)N(c3ccc(C(C)C)cc3)C2)cc1` (stereo not given) was 91%; that for `Cc1ccccc1CNC(=O)CN1CCSc2ccccc21` was 89%; that for `Cc1cc(C)cc(C(=O)N(Cc2nc(-c3ccc(Cl)cc3)no2)C(C)C)c1` was 14% (active).
In the case of `COc1cccc(C(=O)NCC(c2ccc(N(C)C)cc2)N2CCc3ccccc32)c1` (stereo not given), the survival is 144%.
The value for `COc1cc(-c2nc(Cn3nnc(C(=O)Nc4cccc(Cl)c4)c3C)c(C)o2)cc(OC)c1OC` was 80%; that for `COc1ccc(-c2cc3nccc(C4CCN(C(=O)OC(C)(C)C)CC4)n3n2)cc1` was 102%.
With `CCOc1ccc(-c2nnc(SCC(=O)NC3CCCC3)nc2-c2ccc(OCC)c(OC)c2)cc1OC`, the survival is 71%.
The value for `Cc1ccc(-c2nc3ccccn3c2Nc2ccc3c(c2)OCO3)o1` was 34% (active); that for `COc1ccc(CCNC(=O)CCCn2c(=O)c3ccccc3n(Cc3ccccc3C#N)c2=O)cc1OC` was 87% (active).
In the case of `COC(=O)c1ccccc1NC(=O)CSc1nc(=O)cc(N)n1-c1ccccc1` it was 38% (active).

These data come from PubChem BioAssay AID463173 (ICCB-Longwood Screening Facility, Harvard Medical School, 2010).
